Here are results for 35 molecules from PubChem BioAssay (NCI).

This test relates to HL-60(TB) leukemia. Briefly: NCI-60 one-dose screen, 48 h (100 = growth as untreated, 0 = no growth, -100 = all killed). Conditions: 10 µM unless noted.

“And” between values parts separate entries of the source, which are not always exact repeats. Equal values may be shown once. This is part of a sample that, as a whole, favours compounds with a hit. Of some 83,000 tested, about 20% had one in any assay.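 Assay: single dose, 48 h. Readout: percent growth (0 = no net growth; negative = cell death). Active: <10.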 A number with no mark means an inactive call. The source made the active and inactive calls.

With `O=C(N=Nc1c(O)[nH]c2ccc([N+](=O)[O-])cc12)c1ccc2nc(-c3ccccc3)[nH]c2c1`, the growth was 84.7%.
The figure for `Brc1ccc(/C=C/c2n(Cc3ccc4ccccc4c3)c3ccccc3[n+]2Cc2ccc3ccccc3c2)cc1` is -48.7% (active); for `N#Cc1ccc(/C=N/NC(=O)c2[nH]c3ccc(Br)cc3c2-c2ccccc2)o1` it is -25.1% (active); for `COc1ccccc1[C@H]1C(C(=O)c2ccc(O)cc2)C2(N[C@@H]1c1ccccc1)C(=O)Nc1ccc(Br)cc12` (stereo not given in full) it is 10.5%.
As for `Cc1ccc(C(=O)Nc2cc(-c3ccccc3)cc(C(F)(F)F)c2)cc1C#Cc1cnc2cccnn12`, the figure is 38.1%; as for `COc1c(F)ccc(C(=O)Nc2ccc3nc(NC(=O)C4CCCN(S(=O)(=O)c5ccc(C#N)cc5)C4)sc3c2)c1F` (stereo not given), 115%.
The figure for `Cc1ccc(-c2nc(Nc3ccc(S(N)(=O)=O)cc3)c3ccccc3n2)cc1` is 24.9%.
For the molecule `COc1cccc2nc(Nc3cccc(NC(=O)c4ccc(CN5CCCN(C)CC5)c(C(F)(F)F)c4)c3)ccc12`, the growth is -54.3% (active).
The figure for `O=C(CSc1nc2c(c(=O)[nH]1)CCCC2)Nc1ccccc1C(=O)O` is 95.1%; for `C[C@H]1[C@@H](CC(=O)N[C@@H](Cc2coc3ccccc23)B(O)O)O[C@@H]2OC3(C)CC[C@H]4[C@H](C)CC[C@@H]1[C@@]24O3` it is 11.2%.
Take `c1ccc(CSc2nnc(-c3ccc4nc(-c5ccccc5)[nH]c4c3)o2)cc1`: the growth was 83.5%.
The figure for `O=C(N/N=C/c1ccc(-c2cccc([N+](=O)[O-])c2)o1)c1[nH]c2ccc(Br)cc2c1-c1ccccc1` is -36.5% (active); for `Nc1nc(Nc2ccccc2)nn1Cc1c(Cl)cccc1Cl` it is 30%; for `COc1ccc2[nH]cc(/C=N/Nc3cccc(Cl)n3)c2c1` it is 23.7%.
As for `COc1ccc(-c2cc(C(=O)N=Nc3c(O)[nH]c4ccc(Cl)cc34)c3ccccc3n2)cc1`, the figure is 96%; as for `CC(C)Sc1nc(NCCc2c[nH]c3ccccc23)c(C#N)c(-c2ccccc2)n1`, 19.3%; as for `COc1ccc(-c2ccc(/C=N/NC(=O)c3[nH]c4ccc(Br)cc4c3-c3ccccc3)o2)cc1`, 6.17% (active).
For `O=C(/C=C/Nc1ccccc1)c1ccc2c(c1)Nc1ccccc1S2`, the growth is 90.9%.
The figure for `Brc1ccc(N/N=C/c2c[nH]c3ccccc23)nc1` is 13.2%.
The figure for `Cc1cc(N=C2NC(=O)S/C2=C\c2ccc(F)cc2)n[nH]1` is 1.74% (active); for `O=C(N=Nc1c(O)[nH]c2ccc(Br)cc12)c1ccc2nc(-c3ccccc3)[nH]c2c1` it is 30.9%.
The figure for `Cc1nc(N)ncc1-c1ccc2ncnc(N3CCc4cc(F)c(Cl)cc43)c2c1` is 46.6%; for `COc1cc(C=O)ccc1Oc1nc(Nc2ccc(F)cc2)nc(N(C)C)n1` it is 65.2% and 70.8%; for `CC1=C(C(=O)Nc2ccccc2)C(c2cccc(Cl)c2Cl)n2c(nc3ccccc32)N1` (stereo not given) it is 9.78% (active).
As for `Cc1ccc2nc(NC(=O)Nc3cccc(Cl)c3)sc2c1`, the growth is 95.7%.
The figure for `Nc1nn2c(-c3cc4cc(Br)ccc4oc3=O)ccnc2c1N=Nc1ccc(S(N)(=O)=O)cc1` is 104%.
The figure for `CN1C(=O)/C(=C/c2ccc3ncsc3c2)NC1=NC12CC3CC(CC(O)(C3)C1)C2` is -16.6% (active).
As for `COc1ccc2[nH]c(=O)cc(-n3ncc(C(=O)/C=C/c4cc(OC)c(OC)c(OC)c4)c3C)c2c1`, the figure is -33.4% (active); as for `CC(C)CCNC(=O)N/C(N)=N/c1nc2ccccc2s1`, 55.6%.
`COc1c(F)ccc(C(=O)Nc2ccc3nc(NC(=O)C4CCCN(S(=O)(=O)c5cccc(Cl)c5)C4)sc3c2)c1F` (stereo not given): the growth is 76.8%.
In the case of `NS(=O)(=O)c1ccc(Nc2nc(SCC(=O)c3ccc(F)cc3)nc3ccccc23)cc1`, the growth is 63.7%.
As for `Cc1ccc(/C(CSc2nnc(-c3c[nH]c4ccccc34)n2-c2ccccc2)=N/O)cc1`, the figure is -13.8% (active).
Turning to `COc1cccc2nc(Nc3ccc(F)c(NC(=O)c4ccc(CN5CCN(C)CC5)c(C(F)(F)F)c4)c3)ccc12`, the growth is -73.1% (active).
The figure for `CC(=O)Nc1ccc(-n2cnc3ccc(-c4ccc(O)cc4)cc32)cc1` is 38.2%; for `Cn1cc(-c2cc(N)n3nc(-c4c[nH]c5ccc(Cl)cc45)cc3n2)c2cc(Br)cnc21` it is -60.4% (active).
